What all share (assay): NCI-60 one-dose screen, 48 h (100 = growth as untreated, 0 = no growth, -100 = all killed)
Experiment [1] has as its system SK-MEL-2 melanoma. The following applies: 10 µM.
Experiment [2] relates to EKVX NSCLC. To be noted: 10 µM.
The subject of experiment [3] is SN12C renal. The following applies: 10 µM.
The subject of experiment [4] is UO-31 renal. The following applies: 10 µM.
Experiment [5] concerns TK-10 renal. The following applies: 10 µM unless noted.
The test system of experiment [6] is ACHN renal. The following applies: 10 µM.
Experiment [7] concerns CAKI-1 renal. To be noted: 10 µM.
Experiment [8] relates to A498 renal. The following applies: 10 µM.
For experiment [9], the system named is CCRF-CEM leukemia. The following applies: 10 µM.
Experiment [10] relates to MOLT-4 leukemia. The following applies: 10 µM.
Experiment [11] has as its system SR leukemia. To be noted: 10 µM.
In experiment [12] the test system is RPMI-8226 leukemia. To be noted: 10 µM.
For experiment [13], the system named is OVCAR-8 ovarian. The following applies: 10 µM.
Experiment [14] deals with OVCAR-5 ovarian. To be noted: 10 µM.
In experiment [15] the test system is IGROV1 ovarian. The following applies: 10 µM.
In experiment [16] the test system is OVCAR-3 ovarian. The following applies: 10 µM.
The subject of experiment [17] is HS 578T breast. The following applies: 10 µM.
The subject of experiment [18] is NCI/ADR-RES ovarian. The following applies: 10 µM.
Experiment [19] deals with OVCAR-4 ovarian. To be noted: 10 µM.
The test system of experiment [20] is SK-OV-3 ovarian. The following applies: 10 µM.

Compounds without any hit were thinned out: in the full panel of roughly 83,000, 20% have a hit.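 Note: values are percent growth. 100 is the growth of untreated cells, values between 100 and 0 indicate rising inhibition; between -100 and 0 indicates cell death.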 Unmarked numbers belong to inactive results. Active and inactive are the calls of the source. The calls were made as follows: active = growth percent below 10; inactive = the rest.

For `O=C(O)[C@@H]1[C@H]2C[C@H]3c4[nH]c5ccccc5c4CCN3C[C@@H]2CC[C@@H]1O`, the growth in experiment [1] is 30.5%; in [2], 110%; in experiment [3], 107%; in experiment [4], 82.8%; in experiment [5], 104%; in experiment [6], 100%. In addition, the growth was 105% in experiment [7]; 130% in experiment [8]; 103% in [9]; 139% in experiment [10]; 115% in experiment [11]; 111% in [12]. Further, the growth in experiment [13] was 87.6%; in experiment [14] it was 105%; in experiment [15], 114%; in [16] it was 111%; in experiment [17] it was 102%; in experiment [18], 112%.
Take `CCCCC/C=N/Nc1nc(C)cc(=O)[nH]1`: the growth in [1] was 121%; in experiment [2] it was 91.4%; in experiment [3] it was 97.4%; in experiment [4] it was 92.1%; in [5], 108%; in experiment [6], 102%. Also, the growth in [7] was 88.3%; in [8] it was 96.2%; in experiment [9], 105%; in experiment [10], 95.3%; in experiment [11], 90.4%; in experiment [12], 119%. For the same compound, the growth in experiment [13] is 100%; in experiment [14] it was 104%; in experiment [19], 107%; in experiment [20], 113%; in experiment [15], 109%; in [16], 114%. Besides, the growth in [17] is 101%; in experiment [18] it was 99.9%.
In the case of `CC(C)C(C#N)(C(C)C)C(C)C`, the growth in experiment [1] is 98%; in experiment [2], 96.7%; in experiment [3] it was 99.9%; in [4], 81.5%; in experiment [5], 96%; in experiment [6] it was 108%. The growth is 95.6% in experiment [7]; 98.3% in [8]; 102% in experiment [9]; 104% in [10]; 89.8% in experiment [11]; 96.5% in experiment [12]. The growth in experiment [13] is 109%; in experiment [14], 108%; in [19], 109%; in experiment [20], 109%; in experiment [15] it was 103%; in experiment [16], 107%. The growth in experiment [17] was 106%; in experiment [18] it was 104%.
With `COc1cc2c3c(n(C)c(=O)c2cc1OC)-c1cc2c(cc1C3=O)OCO2`, the growth in [1] was 113%; in experiment [2] it was 94.2%; in experiment [3], 87%; in [4] it was 32.6%; in experiment [5] it was 101%; in [6], 26.6%. Moreover, the growth in experiment [7] was 24.3%; in experiment [8] it was 75.5%; in experiment [9], 29.5%; in [10], 18.3%; in experiment [11] it was 17.6%; in experiment [12], 48.2%. In addition, the growth was 78.4% in experiment [14]; 55.8% in experiment [19]; 74.6% in [20]; 11.3% in experiment [15]; 104% in [16]; 102% in experiment [17]. Besides, the growth in experiment [18] was 77.5%.
For the compound `CCS(=O)(=O)c1cc(=O)[nH]c(=O)[nH]1`, the growth is 101% in experiment [1]; 91.4% in [2]; 101% in experiment [3]; 90.1% in experiment [4]; 102% in [5]; 96.8% in experiment [6]. Also, the growth is 88.4% in experiment [7]; 121% in experiment [8]; 110% in experiment [9]; 128% in [10]; 57.6% in experiment [11]; 124% in experiment [12]. In addition, the growth in experiment [13] is 114%; in experiment [14], 106%; in experiment [19], 102%; in [20], 116%; in [15] it was 136%; in experiment [16] it was 112%. The growth in experiment [17] is 113%; in [18], 103%.
With `Nc1ncnc2c1nc(N)n2C1OC(CO)C(O)C1O` (centres undefined), the growth in experiment [1] was -11.6% (active); in experiment [2] it was -33.2% (active); in experiment [3] it was -22.8% (active); in [4], -53.9% (active); in experiment [5], -14.2% (active); in experiment [6] it was 2.76% (active). In addition, the growth in experiment [7] was -28.6% (active); in experiment [8], -80.3% (active); in experiment [9] it was 1.73% (active); in [10] it was 1.73% (active); in [11], -3.14% (active); in [12], 5.98% (active). The growth in [13] is 2.25% (active); in experiment [14], -12.9% (active); in experiment [19], -2.8% (active); in experiment [16] it was -12.9% (active); in experiment [17] it was -13.9% (active); in experiment [18], -45.2% (active).
With `COCCOCCCl`, the growth in [1] is 109%; in experiment [2] it was 112%; in [3] it was 104%; in experiment [4], 97.2%; in experiment [5], 102%; in experiment [6], 113%. Besides, the growth in experiment [7] was 98.8%; in experiment [8] it was 91.2%; in [9] it was 106%; in experiment [10], 117%; in experiment [11], 108%; in experiment [12], 115%. Moreover, the growth in experiment [13] was 110%; in [14] it was 106%; in experiment [19], 105%; in experiment [20], 109%; in [15], 116%; in [16], 111%. Further, the growth was 102% in experiment [17] and 109% in experiment [18].
As to `CCCCOC(OCCCC)c1ccccc1`, the growth was 108% in [1]; 110% in experiment [2]; 101% in experiment [3]; 98.4% in experiment [4]; 107% in [5]; 109% in experiment [6]. Besides, the growth in experiment [7] is 96.3%; in experiment [8] it was 84.7%; in [9], 105%; in experiment [10], 106%; in experiment [11], 103%; in [12], 110%. The growth in [13] was 108%; in experiment [14], 107%; in experiment [20], 115%; in experiment [15], 115%; in experiment [16], 105%; in experiment [17], 111%. Further, the growth in experiment [18] is 97.9%.

The values are drawn from PubChem BioAssay (NCI).
